Reference: ChEMBL document CHEMBL3988442, “University of Dundee, Small-Polar-MMV Screening Library” (2021)
For some assays here: Measured potencies and affinities stand elsewhere.

How the values were obtained:
Parameters in all cases: scale not given: direction of the effect not stated beside the values
[1] = target: Protein translocase subunit SecA (Escherichia coli (strain K12)) (UniProt P10408); test: Assay to Identify E. coli SecA ATPase Inhibitors; type: functional; conditions: 30 µM
[2] = target: T1, Ubiquitin-activating enzyme e1, putative (Leishmania donovani (strain BPK282A1)) (UniProt E9BSI1); test: Leishmania donovani Ubiquitin Activating Enzyme (LdE1); type: functional; conditions: 30 µM
T1 sequence (whole entry): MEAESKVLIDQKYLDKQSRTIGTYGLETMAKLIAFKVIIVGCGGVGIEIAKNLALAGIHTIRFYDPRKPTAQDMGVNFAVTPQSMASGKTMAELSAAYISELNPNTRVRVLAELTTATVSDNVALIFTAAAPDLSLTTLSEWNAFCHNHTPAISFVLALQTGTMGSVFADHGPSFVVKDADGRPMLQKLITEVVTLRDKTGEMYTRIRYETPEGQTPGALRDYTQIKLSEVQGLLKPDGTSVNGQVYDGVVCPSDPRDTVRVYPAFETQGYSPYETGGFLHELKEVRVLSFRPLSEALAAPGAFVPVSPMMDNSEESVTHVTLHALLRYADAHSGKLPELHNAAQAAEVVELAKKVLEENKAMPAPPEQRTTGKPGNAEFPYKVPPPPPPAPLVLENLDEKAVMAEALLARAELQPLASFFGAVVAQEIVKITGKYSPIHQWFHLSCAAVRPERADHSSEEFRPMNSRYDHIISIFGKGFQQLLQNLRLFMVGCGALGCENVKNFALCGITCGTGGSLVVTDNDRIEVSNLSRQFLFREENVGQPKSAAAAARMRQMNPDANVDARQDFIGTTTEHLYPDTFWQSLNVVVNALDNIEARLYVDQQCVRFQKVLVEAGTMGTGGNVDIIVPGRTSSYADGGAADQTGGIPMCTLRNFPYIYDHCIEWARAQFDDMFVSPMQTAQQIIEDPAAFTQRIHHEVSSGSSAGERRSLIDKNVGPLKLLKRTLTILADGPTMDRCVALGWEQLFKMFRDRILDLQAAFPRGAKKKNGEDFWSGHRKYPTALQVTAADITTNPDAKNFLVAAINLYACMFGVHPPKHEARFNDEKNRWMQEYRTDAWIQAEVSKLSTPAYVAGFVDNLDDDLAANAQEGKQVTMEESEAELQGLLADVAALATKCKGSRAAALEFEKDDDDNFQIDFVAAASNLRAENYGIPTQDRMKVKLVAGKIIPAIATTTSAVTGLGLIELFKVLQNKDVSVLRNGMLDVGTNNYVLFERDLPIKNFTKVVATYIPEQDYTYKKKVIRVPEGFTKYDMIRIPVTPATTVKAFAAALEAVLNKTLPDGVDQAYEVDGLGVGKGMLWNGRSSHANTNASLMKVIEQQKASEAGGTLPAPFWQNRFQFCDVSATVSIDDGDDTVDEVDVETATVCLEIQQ

[3] = target: AMP-activated protein kinase, AMPK (Homo sapiens) (UniProt P54646+O43741+P54619+Q9UGJ0+Q9Y478+Q13131+Q9UGI9); test: AMP-dependent Kinase enzyme assay. An in vitro enzyme assay that detects ADP turnover that is directly proportional to AMPK activity. This uses naive AMPK that is activated during the assay with MK-8722; type: functional; conditions: 30 µM
[4] = target: Sialic acid-binding Ig-like lectin 9 (Homo sapiens) (UniProt Q9Y336); test: Hs-Siglec9 ALPHAscreen SOP 20170721; conditions: 10 µM
Trypanosoma cruzi = test: Trypanosoma cruzi phosphomannomutase and mannose-1-phosphate guanylyltransferase assay; type: functional; conditions: 10 µM
[5] = target: T2, Arginase-2, mitochondrial (Homo sapiens) (UniProt P78540); test: in vitro enzyme assay to detect the production of urea directly proportional to the activity of Arginase II; type: functional; conditions: 33.3 µM; also: in the data most compounds retested in dose-response had high values
T2 sequence (whole entry): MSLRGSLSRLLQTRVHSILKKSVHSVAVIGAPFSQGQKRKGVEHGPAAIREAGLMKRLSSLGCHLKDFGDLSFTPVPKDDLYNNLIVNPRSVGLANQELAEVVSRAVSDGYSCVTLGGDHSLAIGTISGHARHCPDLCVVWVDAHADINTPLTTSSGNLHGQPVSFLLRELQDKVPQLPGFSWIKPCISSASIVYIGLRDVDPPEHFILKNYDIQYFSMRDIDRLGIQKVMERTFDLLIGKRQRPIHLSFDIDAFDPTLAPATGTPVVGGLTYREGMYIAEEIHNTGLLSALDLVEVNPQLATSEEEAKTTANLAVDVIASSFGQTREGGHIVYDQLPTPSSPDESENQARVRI

[6] = target: T3, Proteasome subunit beta (Trypanosoma cruzi) (UniProt O96673); test: Trypanosoma cruzi proteasome chymotrypsin-like activity (TcProtChymo) assay.; also: in the data most compounds retested in dose-response had high values; type: functional; conditions: 9.37 µM
T3 sequence (whole entry): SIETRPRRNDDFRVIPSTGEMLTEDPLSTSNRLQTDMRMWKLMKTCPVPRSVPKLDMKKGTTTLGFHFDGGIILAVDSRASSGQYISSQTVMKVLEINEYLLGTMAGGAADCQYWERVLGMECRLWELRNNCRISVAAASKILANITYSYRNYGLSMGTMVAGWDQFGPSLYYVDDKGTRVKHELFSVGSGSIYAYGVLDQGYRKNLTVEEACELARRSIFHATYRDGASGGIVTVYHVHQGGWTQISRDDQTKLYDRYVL

Homo sapiens = species on record: Homo sapiens; test: To identify inhibition of the IFN signalling (Jak-Stat) pathway via expression of an eGFP reporter gene under the control of an IFN-stimulated response element (ISRE) containing MxA promoter.; type: functional; conditions: 30 µM
[7] = target: T4, Tyrosyl-tRNA synthetase, putative (Trypanosoma cruzi (strain CL Brener)) (UniProt Q4DSP6); test: Trypanosoma cruzi tyrosyl tRNA synthetase (TcYRS) _High Tyrosine SOP; type: functional; conditions: 30 µM; also: in the data most compounds retested in dose-response had high values
T4 sequence (whole entry): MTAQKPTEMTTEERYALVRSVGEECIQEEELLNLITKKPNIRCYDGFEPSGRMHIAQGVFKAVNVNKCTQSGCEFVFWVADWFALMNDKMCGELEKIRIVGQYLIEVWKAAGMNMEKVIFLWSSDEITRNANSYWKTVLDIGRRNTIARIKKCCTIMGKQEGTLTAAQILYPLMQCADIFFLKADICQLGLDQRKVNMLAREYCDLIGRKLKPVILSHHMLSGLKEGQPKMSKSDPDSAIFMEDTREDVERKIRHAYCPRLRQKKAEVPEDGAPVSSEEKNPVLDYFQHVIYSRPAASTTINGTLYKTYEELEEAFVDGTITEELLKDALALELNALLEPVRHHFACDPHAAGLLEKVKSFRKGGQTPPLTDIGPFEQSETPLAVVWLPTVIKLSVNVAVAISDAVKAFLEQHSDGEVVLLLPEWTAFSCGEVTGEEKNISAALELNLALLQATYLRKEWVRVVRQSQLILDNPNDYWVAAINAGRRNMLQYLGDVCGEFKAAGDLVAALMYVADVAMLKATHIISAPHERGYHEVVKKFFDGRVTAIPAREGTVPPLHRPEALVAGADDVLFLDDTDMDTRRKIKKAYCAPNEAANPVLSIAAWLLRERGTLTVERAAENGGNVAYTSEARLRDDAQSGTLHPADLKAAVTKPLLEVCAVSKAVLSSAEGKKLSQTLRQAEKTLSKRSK

[8] = target: T4, Tyrosyl-tRNA synthetase, putative (Trypanosoma cruzi (strain CL Brener)); test: Trypanosoma cruzi tyrosyl tRNA synthetase (TcYRS) SOP; type: functional; conditions: 30 µM
[9] = target: Chromo domain-containing protein 1 (Saccharomyces cerevisiae (strain ATCC 204508 / S288c) (Baker's yeast)) (UniProt P32657); test: ScCHD-1 Enzyme Inhibition Assay; type: functional; conditions: 30 µM; also: in the data most compounds retested in dose-response had high values
Chromo domain-containing protein 1 (Saccharomyces cerevisiae (strain ATCC 204508 / S288c) (Baker's yeast)), sequence (P32657 whole entry, the tested form may be a part): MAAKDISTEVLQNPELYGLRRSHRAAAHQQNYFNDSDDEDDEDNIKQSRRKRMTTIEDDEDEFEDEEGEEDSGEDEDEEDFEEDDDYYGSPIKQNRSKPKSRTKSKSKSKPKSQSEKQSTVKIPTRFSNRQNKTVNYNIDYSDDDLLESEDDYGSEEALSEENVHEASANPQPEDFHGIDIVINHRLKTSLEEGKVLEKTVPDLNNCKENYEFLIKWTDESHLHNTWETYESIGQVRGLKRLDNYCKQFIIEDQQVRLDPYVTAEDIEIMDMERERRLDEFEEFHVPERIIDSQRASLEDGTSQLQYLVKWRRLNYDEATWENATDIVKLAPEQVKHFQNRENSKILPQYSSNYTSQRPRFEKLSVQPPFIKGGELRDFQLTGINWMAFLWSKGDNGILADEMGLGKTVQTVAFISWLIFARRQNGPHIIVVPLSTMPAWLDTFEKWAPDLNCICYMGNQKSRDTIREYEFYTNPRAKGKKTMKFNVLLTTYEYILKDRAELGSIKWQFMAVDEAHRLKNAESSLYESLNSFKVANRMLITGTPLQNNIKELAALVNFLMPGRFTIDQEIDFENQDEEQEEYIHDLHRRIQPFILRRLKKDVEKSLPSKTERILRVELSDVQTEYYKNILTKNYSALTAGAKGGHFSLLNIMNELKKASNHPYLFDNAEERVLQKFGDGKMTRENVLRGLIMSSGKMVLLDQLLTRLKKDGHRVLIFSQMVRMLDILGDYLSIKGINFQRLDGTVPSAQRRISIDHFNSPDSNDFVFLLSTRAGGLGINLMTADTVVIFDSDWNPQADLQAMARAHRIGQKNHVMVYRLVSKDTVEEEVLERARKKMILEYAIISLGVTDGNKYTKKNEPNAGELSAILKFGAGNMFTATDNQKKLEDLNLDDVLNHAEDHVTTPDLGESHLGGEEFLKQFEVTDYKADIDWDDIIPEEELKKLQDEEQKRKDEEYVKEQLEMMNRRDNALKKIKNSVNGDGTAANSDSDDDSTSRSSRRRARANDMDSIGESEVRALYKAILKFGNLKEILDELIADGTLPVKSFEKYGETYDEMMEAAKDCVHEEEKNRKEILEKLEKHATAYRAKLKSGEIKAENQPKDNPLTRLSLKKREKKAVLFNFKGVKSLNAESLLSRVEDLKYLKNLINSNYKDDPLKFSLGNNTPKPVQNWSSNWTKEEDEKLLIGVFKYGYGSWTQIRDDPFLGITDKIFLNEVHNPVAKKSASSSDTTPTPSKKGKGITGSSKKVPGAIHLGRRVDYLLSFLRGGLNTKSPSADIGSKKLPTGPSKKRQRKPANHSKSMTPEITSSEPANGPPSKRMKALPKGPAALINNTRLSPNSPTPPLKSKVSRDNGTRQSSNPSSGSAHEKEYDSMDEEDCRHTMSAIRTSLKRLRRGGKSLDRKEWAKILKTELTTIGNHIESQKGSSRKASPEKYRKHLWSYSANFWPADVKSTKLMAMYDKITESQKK

Protein translocase subunit SecA (Escherichia coli (strain K12)), sequence (P10408 whole entry): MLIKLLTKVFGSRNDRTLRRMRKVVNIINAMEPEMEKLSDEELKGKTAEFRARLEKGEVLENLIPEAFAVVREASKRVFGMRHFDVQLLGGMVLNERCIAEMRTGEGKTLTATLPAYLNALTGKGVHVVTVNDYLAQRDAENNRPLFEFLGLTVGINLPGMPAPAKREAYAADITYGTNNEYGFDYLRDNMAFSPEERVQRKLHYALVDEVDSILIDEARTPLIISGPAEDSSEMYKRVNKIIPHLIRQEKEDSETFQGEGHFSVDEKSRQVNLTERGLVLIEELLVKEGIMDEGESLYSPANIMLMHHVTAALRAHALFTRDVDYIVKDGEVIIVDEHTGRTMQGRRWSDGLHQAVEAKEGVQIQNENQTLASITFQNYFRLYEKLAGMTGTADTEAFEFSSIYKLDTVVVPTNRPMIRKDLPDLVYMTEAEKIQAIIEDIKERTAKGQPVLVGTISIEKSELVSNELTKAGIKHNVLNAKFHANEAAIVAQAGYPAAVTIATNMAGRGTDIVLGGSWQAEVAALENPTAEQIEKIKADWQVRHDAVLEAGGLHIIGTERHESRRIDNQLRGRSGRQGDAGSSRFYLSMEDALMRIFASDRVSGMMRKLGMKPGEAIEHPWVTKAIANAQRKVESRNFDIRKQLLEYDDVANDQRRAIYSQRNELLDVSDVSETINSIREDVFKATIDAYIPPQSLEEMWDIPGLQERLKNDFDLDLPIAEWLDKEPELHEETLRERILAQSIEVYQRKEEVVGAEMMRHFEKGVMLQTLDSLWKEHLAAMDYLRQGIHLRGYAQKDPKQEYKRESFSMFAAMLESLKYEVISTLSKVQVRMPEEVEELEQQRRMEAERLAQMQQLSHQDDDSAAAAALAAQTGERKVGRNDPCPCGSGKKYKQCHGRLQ
Sialic acid-binding Ig-like lectin 9 (Homo sapiens), sequence (Q9Y336 whole entry): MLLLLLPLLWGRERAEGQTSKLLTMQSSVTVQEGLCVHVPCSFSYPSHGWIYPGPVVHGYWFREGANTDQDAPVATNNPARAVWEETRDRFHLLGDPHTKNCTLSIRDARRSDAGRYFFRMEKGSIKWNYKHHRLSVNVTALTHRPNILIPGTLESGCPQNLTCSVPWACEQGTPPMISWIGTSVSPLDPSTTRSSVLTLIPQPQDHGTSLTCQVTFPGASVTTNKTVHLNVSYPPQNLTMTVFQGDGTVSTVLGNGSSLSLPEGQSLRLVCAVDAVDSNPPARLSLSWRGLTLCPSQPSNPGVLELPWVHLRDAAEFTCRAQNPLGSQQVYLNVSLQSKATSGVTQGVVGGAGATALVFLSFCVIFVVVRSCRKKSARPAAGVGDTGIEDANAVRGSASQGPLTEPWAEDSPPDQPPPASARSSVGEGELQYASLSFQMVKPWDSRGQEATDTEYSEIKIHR

Structure (SMILES)	Percent Effect [1]	Percent Effect [2]	Percent Effect [3]	Percent Effect [4]	Percent Effect (Trypanosoma cruzi)	Percent Effect [5]	Percent Effect [6]	Percent Effect (Homo sapiens)	Percent Effect [7]	Percent Effect [8]	Percent Effect [9]
Cc1ccc(C(=O)O)cc1S(=O)(=O)Nc1nn(-c2ccccc2)cc1C	-5.95%	2.74%	9.77%	0.854%	-5.09%	0.455%	17.6%	17.3%	-10.8%	-17.5%	-5.76%
COc1cccc2c1ccn2CCC(=O)N1CCCC(C(=O)O)C1 (stereo not given)	-4.55%	5.26%	-2.19%	-4.72%	-9.64%	2.37%	11.2%	12.8%	-3.19%	0%	-6.61%
c1ccc(Cn2cc(CNCC3CCCN3c3cccnn3)cn2)cc1 (stereo not given)	-3.01%	7.89%	-1.98%	-4.74%	1.96%	-7.55%	15.5%	1.15%	15.3%	28.4%	-4.79%
O=C(Cc1ccc2c(c1)CCO2)N1CCN(c2cnccn2)CC1	-4.64%	-7.89%	2.2%	-0.444%	9.59%	-1.53%	0.167%	5.16%	3.43%	7.32%	-12.2%
O=C(NCCCNC(=O)c1cccc(O)c1)Nc1ccc(F)cc1F	-7.43%	18.4%	7.05%	-5.18%	2.24%	-3.55%	12.9%	3.94%	2.13%	15.6%	-5.87%
CC(=O)N1CCN(C)CC(COCc2ccccc2)C1 (stereo not given)	-5.71%	12.2%	7.92%	3.51%	4.54%	-2.09%	-1.09%	6.97%	4.3%	6.49%	-11.4%
CCc1cc(N[C@H]2CC[C@H](O)CC2)n2nc(C)c(C)c2n1	-3.74%	1.39%	0.211%	-3.49%	-2.82%	-0.442%	5.09%	-20.9%	-9.47%	10.3%	-3.52%
O=C(CCCc1ccc(F)cc1)N1C[C@@H](CN2CCOCC2)[C@@H](CO)C1	-3.25%	8.22%	-1.01%	-3.8%	-1.57%	1.82%	13.7%	-3.47%	7.53%	12.5%	-5.62%
Cc1ccc2c(n1)N(C)CCN(C(=O)NC1CC1)C2	-5.82%	-2.67%	117%	-1.66%	-7.53%	-57.2%	4.96%	18.6%	-3.12%	5%	-9.39%
CC(NCc1ccccc1Br)c1ccc2[nH]c(=O)[nH]c2c1 (stereo not given)	-1.71%	-18.9%	-5.22%	10.9%	5.19%	-0.401%	-0.18%	25.5%	-0.493%	6.17%	-4.59%
